Pf Dd2 growth: qHTS Primary assay for Inhibitors of Plasmodium falciparum Dd2 growth in vitro; Potency, µM (highest dose often 28.9 µM), for the others: at the highest dose activity, negative = inhibition, actives largely listed as inhibitors; hit rate 4.3% among 120,000; AID 1347417, 2020; P. falciparum Dd2 growth, SYBR Green, 72 h; active means well fitted inhibition curve with a large enough effect;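 further: plate controls were DMSO vehicle for no effect and reference drug for full effect; nearly all actives have a fitted effect of over 65% in size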
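Readout: SYBR Green fluorescence, 485 nm excitation, 535 nm emission, after ~16 h lysis at 37C. Before that, Dd2-infected red cells (2.5% hematocrit) grew 72 h with compound, 29 uM top final concentration.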
* marks the source's active call; other numbers are inactive results; i = inactive; [ ] = another dose, or the depositor's remark. The full list was thinned out, with hits kept by preference. Potency means the concentration at half of the fitted maximal effect.

SMILES	Pf Dd2 growth
CCC1(N2CCN(C(=O)c3ccccc3OC(F)(F)F)CC2)CCN(S(C)(=O)=O)C1 (stereo not given)	-26.2%
COc1ccc(Nc2c3c(nc4nncn24)CCC3)cc1OC	i
Cc1[nH]cnc1CN1CCCC(C(=O)Nc2ccc(-c3cccc(F)c3)cc2)C1 (stereo not given)	10µM*
Cc1c(C(=O)N2CCCCCC2)c(S(=O)(=O)N(Cc2ccccc2)C(C)(C)C)c(C)n1C	12.6µM*
COc1ccc(NC(=O)Cn2nnc3sc4c(c3c2=O)CCC(C)C4)c(OC)c1 (stereo not given)	19.1%
CN1CCOc2c(C(=O)NCc3cnn(C)c3)cc(-c3ccccc3)cc21	i
COc1ccccc1C(O)c1nc(Nc2ccc(Cl)cc2F)n[nH]1 (stereo not given)	i
CSc1ccc(CCNC(=O)c2ccc(-n3c(C)cc4c3CCC(C)C4)cc2)cc1 (stereo not given)	42.4%[5.79 µM]
FC(F)(F)c1cccc(C2=NOC3(CCCN(Cc4cccs4)C3)C2)c1 (stereo not given)	-18.4%
O=C(Nc1ccc([C@H]2OCC(=O)N(Cc3cccnc3)[C@@H]2CO)cc1)c1ccnc(Cl)c1	-0.8%
Cc1nc2cc(S(=O)(=O)N3CCOCC3)ccc2n1CCNC(=O)C1(C)CC1	1.8%
O=C1NC2(CN(Cc3ccccc3C(F)(F)F)C2)Oc2ccccc21	-13.9%
Cc1cccc(NC(=O)NCC2CCOCC2)c1C	-11.7%
COc1ccccc1C(=O)NC[C@H]1COCc2nc3cc(C)ccc3n21	-13.9%[44.1 µM]
Cc1cccc(NC(=O)Cn2nc3n(c2=O)CCCCC3)c1	27.2%
CC(=O)N1Cc2ccccc2CC2(CCCN(Cc3ccc(O)cc3)C2)C1 (stereo not given)	-19.9%
CCC1c2nccn2CCCN1C(=O)Cn1c(=O)oc2ccccc21 (stereo not given)	12.6µM*
O=C(c1nc2sccn2c1Br)N1CCC(N2CCCCCC2=O)CC1	-18.3%
CCc1ccc(CNC(=O)C2CCCN(c3nnc(C)c4c(C)n(-c5ccccc5)nc34)C2)cc1 (stereo not given)	-29.0%
CCn1ncc(C(=O)N2C[C@@H](CO)[C@H](c3ccncc3)C2)c1C	-8.9%
O=C(c1cccnc1)N1CCC2(CC1)C(=NC1CCCC1)NC(=O)N2c1cc(F)cc(F)c1	10.1%
COc1ccc(OCC(=O)NCC(c2ccc(Cl)cc2)N2CCCCC2)cc1 (stereo not given)	7.94µM*
CCN(CC)S(=O)(=O)c1ccc2nc(NC(=O)c3cncc(Br)c3)sc2c1	19.8%[0.594 µM]
CCCCN(CC)CCCNC(=O)c1cn(CC(C)C)c(=O)c2c1c1ccccc1n2C	7.08µM*
CC(=O)N[C@@H]1CCC[C@@H](C(=O)NCc2cc(C)on2)CC(=O)N(C)C1	35.9%[44.1 µM]
SMILES	Pf Dd2 growth
O=C1[C@H]2CN(Cc3ccc(F)cc3Cl)C[C@H]2C(=O)N1Cc1ccc2c(c1)OCO2	-2.2%
CCOC(=O)N1CCN(C(=O)c2ccc3c(c2)N(Cc2cccc(Cl)c2)C(=O)c2ccccc2S3=O)CC1 (stereo not given)	-10.8%
COCCNC(=O)c1coc(COc2ccc3c(c2)C(c2cccc(F)c2)N(C(=O)C(C)C)CC3)n1 (stereo not given)	-10.2%
COc1ccc(C(C(=O)O)N2CCN(C(=O)c3ccco3)CC2)c(OC)n1 (stereo not given)	-24.9%
Cc1cccc(-c2noc([C@@H]3Cc4nc[nH]c4CN3C(=O)c3ccc(F)cc3)n2)c1	i
CN1CC(=O)N(C2CCCNC2)Cc2c(NC3CCN(Cc4ccccc4)CC3)ncnc21 (stereo not given)	-2.9%
CC(C)c1ccc(S(=O)(=O)c2nnn3c2nc(N2CCN(C)CC2)c2sccc23)cc1	i
CCOC(=O)c1cnc2c(C)c(Cl)ccc2c1NCCc1ccccc1	-10.2%
COc1ccc(NC(=O)c2c(-c3cnn(C)c3NCc3ccccc3)noc2C)cc1	i
COc1ccccc1CNC(=O)c1ccc2c(c1)N(Cc1cc(C)ccc1C)C(=O)c1ccccc1S2	2.51µM*
O=C1CCCCC(C(=O)NCCCN2CCc3ccccc3C2)N1 (stereo not given)	-13.0%
COC[C@H]1CCCN1C(=O)CC[C@@H]1CNC(=O)[C@@H]2C[C@H](NCc3ccc(N(C)C)cc3)CN12	23.8%
Cc1cccc(CC(=O)N2CCC(c3nn(C)c4c3COCC4)CC2)c1	i[5.79 µM]
CCOc1ccccc1CN1CCC2(CCN(CCC(C)C)CC2)Oc2ccccc21	1µM*
CS(=O)(=O)N(C1CC1)C1CCOC2(CCN(C(=O)Cc3cccc(F)c3)CC2)C1 (stereo not given)	i
COc1ccccc1N1CCN([C@@H]2[C@H](O)[C@H](CO)O[C@@H]2CNC(=O)c2ccccc2)CC1	13.2%
COc1cc(=O)n2c(c1C(=O)Nc1ccc(F)c(F)c1)CCCC2	20.7%
Cc1cc(CN2CCC3(C2)C(=O)N(c2ccccc2)c2ccccc23)no1 (stereo not given)	-17.9%
N#Cc1cccc(CN2Cc3[nH]cnc3C[C@H]2c2nc(-c3cccc([N+](=O)[O-])c3)no2)c1	12.6µM*
O=C(NC1CCCC1)c1ccc2c(c1)N(Cc1ccc(C(F)(F)F)cc1)C(=O)c1ccccc1S2	12.6µM*
Cc1cc(NC(=O)CN2C(=O)c3cccnc3Sc3ccccc32)ccc1Br	11.2µM*
O=C1c2[nH]nc(-c3ccccc3O)c2C(c2cccc(O)c2)N1Cc1ccncc1 (stereo not given)	12.4%
O=C(NCCc1ccccc1)N1CCCCC1c1nc(CCOCC2CC2)no1 (stereo not given)	i
Cc1c(-c2ccc(Cl)cc2)c(=O)oc2c(CN3CCOCC3)c(O)ccc12	5.62µM*
O=C(Nc1ccc(-c2nnc3n2CCCC3)cc1)c1ccc[nH]c1=O	-2.0%
SMILES	Pf Dd2 growth
CC(C)c1noc(C2CCCN(S(=O)(=O)c3ccc4c(c3)CCC4)CCC(=O)NCC2)n1 (stereo not given)	-10.8%
COC1CCOC2(CCN(C(=O)Cn3c(=O)oc4ccccc43)CC2)C1 (stereo not given)	31.1%
O=C(c1ccoc1)N1CCC(Nc2cccn3ncnc23)CC1	-18.1%
Cc1nc2n(c1C(=O)Nc1nccs1)CCC(Nc1ccccc1)C2 (stereo not given)	i
Cc1ccccc1NC(=O)Cn1cc(C(=O)c2ccco2)c2ccccc21	-4.8%
CNCCN1C(=O)CC[C@H]2CN(C(=O)c3cnc4nc(C)[nH]n4c3=O)CC[C@H]21	-11.5%
COC[C@@H]1CN(C(=O)c2ccccc2)C[C@H]1c1nc(C2CC2)no1	-13.5%
COc1ccc(OC)c(CNC(=O)c2nnn3c2COC(c2ccc(Cl)cc2)C3)c1 (stereo not given)	-2.4%
CN(C)c1cccc(C(=O)N2CCNc3cnc(Nc4cccc(C(F)(F)F)c4)nc3C2)c1	7.94µM*
O=C(c1ccc2nc[nH]c2c1)N1CCC(CO)(CCCc2ccccc2)CC1	13.1%
CCCn1cc(-c2ccncc2)cc1C(=O)NC(C)c1ccc(OC)cc1 (stereo not given)	7.94µM*
COc1cccc(NC(=O)CC2Oc3ccccc3NC2=O)c1 (stereo not given)	4.5%
CC(=O)N1CCc2cc(Br)cc(S(=O)(=O)N3CCN(c4cccc(C(F)(F)F)c4)CC3)c21	10µM*
CCCCNC(=O)c1c(C)oc2ncn(CC(C)C)c(=O)c12	i
O=C1CCCN1CCC1CCN(Cc2cccc(OCC(O)CN3CCOCC3)c2)CC1 (stereo not given)	-2.8%
c1cc(-c2cc(-c3ccncc3)c3cncn3c2)cc(N2CCOCC2)c1	i
CN(C)C[C@@H]1CN(Cc2ccccc2)C[C@H]1N	-16.0%
CC(C)[C@@H](N)C(=O)N1CCC(n2nccc2NC(=O)c2ccccc2)CC1	-2.8%
C[C@]1(O)CCN(C(=O)c2cccc(Cn3cccn3)c2)C[C@@H]1O	-2.9%
CC(C)(C)CN1CCOC[C@H]1c1ncc(-c2ccc(S(C)(=O)=O)cc2)[nH]1	-23.9%[44.1 µM]
COc1ccc(CCNC(=O)c2cc3cn(C(C)C)cc3s2)cc1OC	8.91µM*
CC(C)c1ccc(CC(=O)N2CCCc3ncc(C(=O)Nc4ccc5[nH]ccc5c4)cc32)cc1	-12.4%
CCSc1ncc(Cl)c(C(=O)N2CCN(c3ccccc3OC)CC2)n1	34.4%
COc1ccc(C(=O)N2CCC(n3cc(-c4nc(C(C)C)no4)nn3)C2)cc1F (stereo not given)	i
O=C(COc1ccccc1)NC[C@H]1O[C@H](Cc2cc(-c3ccccc3)on2)CC[C@@H]1O	i
COc1ccc(N2CCN(C(=O)c3ccc4c(c3)N(Cc3cc(C)ccc3C)C(=O)c3ccccc3S4=O)CC2)cc1 (stereo not given)	-16.5%

Compound activity (PubChem)
